According to the supplement of paper PMC10981050:
“And” between values parts separate entries of the source, which are not always exact repeats. Identical values can stand only once. Counter-ions that a name gives are not always drawn.

Assays:
Assay in all cases: cell viability relative to vehicle control; higher = less cytotoxic
Settings in all cases: 10 µM
[1] = system: K562
Method in brief: (§1)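 After removal of identity-inconsistent compounds, the Selleck bioactive, kinase and epigenetic probe libraries were screened on CRISPR-edited mutant clones and isogenic wild-type clones of four leukaemia lines. Plates were 384-well, each well holding 2000 cells in 50 µL medium and receiving a single 10 µM acoustically dispensed dose. CellTiter-Glo luminescence was read 48 h later, after the supernatant was taken off. Genedata Screener was used to express viability as percent of the on-plate vehicle control.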

[2] = system: MARIMO
Method in brief: as §1

[3] = system: MOLM14
Method in brief: as §1

[4] = system: OCI-AML2
Method in brief: as §1

| SMILES | cell viability ([1]; SRSF2 genotype: SRSF2 P95H/wt) | cell viability ([1]; SRSF2 genotype: SRSF2 wt/wt) [%] | cell viability ([2]; SRSF2 genotype: SRSF2 P95H/wt) [%] | cell viability ([2]; SRSF2 genotype: SRSF2 wt/wt) [%] | cell viability ([3]; SRSF2 genotype: SRSF2 P95H/wt) [%] | cell viability ([3]; SRSF2 genotype: SRSF2 wt/wt) [%] | cell viability ([4]; SRSF2 genotype: P95H/wt) [%] | cell viability ([4]; SRSF2 genotype: wt/wt) [%] |
| --- | --- | --- | --- | --- | --- | --- | --- | --- |
| COC1=CC(=O)c2ccccc2C1=O [2-Methoxy-1,4-naphthoquinone] | 3.03% and 1.06% | 18.6 | 46.3 | 48 | 31.2 | 17.5 | 36.9 | 38.8 |
| COc1cc(OC)c(C(=O)CCCN2CCCC2)c(OC)c1 [Buflomedil HCl] | 93.2% and 114% | 108 | 100 | 102 | 112 | 106 | 113 | 101 |
| N#Cc1ccc(-c2c(-c3ncn[nH]3)sc(N3CCOCC3)c2C#N)c(F)c1 | 60.4% and 73.5% | 68.2 | 47.4 | 39 | 27.8 | 28.3 | 9.07 | 24 |
| CCCCCCCCCCCCCCCC(=O)O [Palmitic acid] | 99.6% and 104% | 98.5 | 96.4 | 114 | 100 | 103 | 95.6 | 114 |
| CC[C@@]1(O)C(=O)OCc2c1cc1n(c2=O)Cc2cc3cc(O)ccc3nc2-1 [Hydroxy Camptothecine] | 10.4% and 26.6% | 9.83 | 4.88 | 4.13 | 0.53 | 0.32 | 0.49 | 2.23 |
| CC(=O)Oc1ccccc1C(=O)O [Aspirin (Acetylsalicylic acid)] | 102% and 101% | 94 | 96.4 | 95.9 | 95.7 | 102 | 100 | 96.7 |
| Cc1ccc2nc(CN(CCN(Cc3nc4ccc(C)cc4[nH]3)Cc3nc4ccc(C)cc4[nH]3)Cc3nc4ccc(C)cc4[nH]3)[nH]c2c1 | 1.04% and 0.84% | 1.19 | 0.68 | 0.61 | 0.58 | 0.53 | 0.47 | 0.63 |
| O=C(O)c1cc(I)ccc1NC(=O)[C@H](Cc1ccccc1)NCc1ccccc1 | 102% and 98.6% | 101 | 99.9 | 103 | 99 | 101 | 110 | 119 |
| C#C[C@]1(O)CC[C@H]2[C@@H]3CCc4cc(OC)ccc4[C@H]3CC[C@@]21C [Mestranol] | 79% and 93.7% | 96.3 | 78.5 | 76 | 90.7 | 99.9 | 74.9 | 82 |
| COc1cc(F)c(F)c(Nc2ccc(I)cc2F)c1NS(=O)(=O)C1(C[C@H](O)CO)CC1 [Refametinib (RDEA119, Bay 86-9766)] | 53.8% and 59.1% | 62.1 | 31.8 | 33 | 30.7 | 22.7 | 35.4 | 35.1 |
| CCCCOc1ccc(C(=O)CCN2CCCCC2)cc1 [Dyclonine hydrochloride] | 80.7% and 80.8% | 80.6 | 77.8 | 68.7 | 49.2 | 76.4 | 64.5 | 64.2 |
| Cc1ccc(NC(=S)NNc2c([N+](=O)[O-])cc(C(F)(F)F)cc2[N+](=O)[O-])cc1Cl | 81% and 81.3% | 90.4 | 87.3 | 86.2 | 89.3 | 84.6 | 101 | 94.4 |
| CCOc1cc(C(C)(C)C)ccc1C1=N[C@@](C)(c2ccc(Cl)cc2)[C@@](C)(c2ccc(Cl)cc2)N1C(=O)N1CCN(CCCS(C)(=O)=O)CC1 | 80.8% and 82.7% | 79.8 | 91.2 | 107 | 0.32 | 0.35 | 0.58 | 13.8 |
| COc1ccc(C[C@H](N)C(=O)N[C@H]2[C@@H](O)[C@H](n3cnc4c(N(C)C)ncnc43)O[C@@H]2CO)cc1 [Puromycin 2HCl] | 1.95% and 1.45% | 1.55 | 1.69 | 0.77 | 0.25 | 0.31 | 0.26 | 0.49 |
| O=C1O[C@H]([C@@H](O)CO)C(O)=C1O [Vitamin C (Ascorbic acid)] | 89.8% and 88.3% | 85.8 | 100 | 92.8 | 90.8 | 95.1 | 91 | 93 |
| CCc1ccc(CCOc2ccc(CC3SC(=O)NC3=O)cc2)nc1 (stereo not drawn) [Pioglitazone hydrochloride (Actos)] | 100% and 97% | 93.4 | 104 | 102 | 96.4 | 100 | 95.7 | 93.5 |
| Fc1ccc2[nH]ccc2c1-c1nc(N2CCOCC2)c2sc(CN3CCN(CC4CC4)CC3)cc2n1 | 77.2% and 81.7% | 76.6 | 68.5 | 67.3 | 45.5 | 45.1 | 40.4 | 34.5 |
| O=C(NCCS(=O)(=O)c1ccc(C(F)(F)F)cn1)c1ccc(Cl)cc1 | 103% and 96.6% | 102 | 91.2 | 102 | 102 | 99.2 | 91.7 | 102 |
| CCc1c(O)cc(O)c(C(=O)c2ccc(OCCN3CCOCC3)c(OC)c2)c1CC(=O)N(CCOC)CCOC | 20.4% and 29.7% | 25.7 | 29.3 | 25.4 | 2.57 | 2.85 | 19.3 | 21.8 |
| Cc1cc(/N=N/c2ccc(S(=O)(=O)Nc3ccccn3)cc2)c(N)cc1O | 76.8% and 80.2% | 79.7 | 56.9 | 53.3 | 36.3 | 34.8 | 26.2 | 48.7 |
| CC[C@H]1OC(=O)[C@H](C)[C@@H](O[C@H]2C[C@@](C)(OC)[C@@H](O)[C@H](C)O2)[C@H](C)[C@@H](O[C@@H]2O[C@H](C)C[C@H](N(C)C)[C@H]2O)[C@](C)(O)C[C@@H](C)[C@@H]2N[C@@H](COCCOC)O[C@H]([C@H]2C)[C@]1(C)O [Dirithromycin] | 98.3% and 98% | 98.5 | 97.1 | 109 | 98.7 | 102 | 94.6 | 107 |

| SMILES | cell viability ([1]; SRSF2 genotype: SRSF2 P95H/wt) | cell viability ([1]; SRSF2 genotype: SRSF2 wt/wt) [%] | cell viability ([2]; SRSF2 genotype: SRSF2 P95H/wt) [%] | cell viability ([2]; SRSF2 genotype: SRSF2 wt/wt) [%] | cell viability ([3]; SRSF2 genotype: SRSF2 P95H/wt) [%] | cell viability ([3]; SRSF2 genotype: SRSF2 wt/wt) [%] | cell viability ([4]; SRSF2 genotype: P95H/wt) [%] | cell viability ([4]; SRSF2 genotype: wt/wt) [%] |
| --- | --- | --- | --- | --- | --- | --- | --- | --- |
| C=C1[C@H](OC(=O)/C=C(\C)CC)C[C@@H](C(C)C)[C@@H]2[C@@H]([C@@H](C)OC(C)=O)C(=O)C[C@@H]12 [Tussilagone] | 83% and 91.6% | 89.5 | 57 | 53.2 | 64.5 | 71.3 | 56.6 | 77.6 |
| O=C(O)COc1nn(Cc2ccccc2)c2ccccc12 [Bendazac] | 103% and 104% | 108 | 106 | 111 | 103 | 106 | 111 | 115 |
| C[N+](C)(C)C[C@H](O)CC(=O)[O-] [L-carnitine (Levocarnitine)] | 103% and 99.6% | 99.8 | 99.1 | 105 | 95.1 | 103 | 90.9 | 110 |
| C=C1[C@H](CO)[C@@H](O)C[C@@H]1n1cnc2c(=O)[nH]c(N)nc21 [Entecavir hydrate] | 106% and 109% | 106 | 101 | 96.7 | 94.7 | 106 | 87.7 | 94.7 |
| Cc1ccc(S(=O)(=O)OCC(=O)Nc2ccc(C(=O)O)c(O)c2)cc1 | 95.9% and 95.6% | 97.9 | 95.7 | 102 | 99.7 | 101 | 94.2 | 101 |
| COC(=O)C1=CO[C@@H](O[C@@H]2O[C@H](CO)[C@@H](O)[C@H](O)[C@H]2O)[C@@H]2[C@@]3(C)O[C@H]3[C@@H](O)[C@]12O [Sesamoside] | 101% and 102% | 104 | 102 | 98.4 | 109 | 105 | 104 | 107 |
| Cn1cc(C(=O)[C@@H]2CCc3[nH]cnc3C2)c2ccccc21 [Ramosetron Hydrochloride] | 92.3% and 92.8% | 81.9 | 91.2 | 94.8 | 96.2 | 94.1 | 92.2 | 89.9 |
| NCC(=O)CCC(=O)O [5-Aminolevulinic acid hydrochloride] | 94.7% and 105% | 103 | 109 | 101 | 99.1 | 105 | 108 | 96.3 |
| CC(=O)OCc1ccccc1 [Benzyl acetate] | 103% and 94.2% | 100 | 96.5 | 105 | 97 | 107 | 98.3 | 98.4 |
| O=c1cc(-c2ccc(O)cc2)oc2cccc(O)c12 [4',5-Dihydroxyflavone] | 89.4% and 86% | 89.7 | 84.4 | 84.6 | 64.3 | 72.5 | 66.4 | 69.4 |
| O=C(O)c1ccc(Cl)cc1O [4-Chloro-2-hydroxybenzoic acid] | 108% and 109% | 98.6 | 104 | 103 | 101 | 107 | 101 | 115 |
| Cc1cccc(N(C)C(=S)Oc2ccc3ccccc3c2)c1 [Tolnaftate] | 99.7% and 106% | 91.9 | 89.3 | 109 | 96.9 | 101 | 106 | 109 |
| CC1=CC(=O)CC(C)(C)C1=O [Ketoisophorone] | 98.4% and 92.1% | 100 | 98.3 | 110 | 101 | 105 | 96.1 | 108 |
| C=CCNC1=C2C[C@@H](C)C[C@H](OC)[C@H](O)[C@@H](C)/C=C(\C)[C@H](OC(N)=O)[C@@H](OC)/C=C\C=C(/C)C(=O)NC(=CC1=O)C2=O [17-AAG (Tanespimycin)] | 20.1% and 29.1% | 25 | 27.3 | 24.3 | 1.11 | 1.2 | 18.8 | 20.6 |
| Cc1onc(-c2ccccc2Cl)c1C(=O)N[C@@H]1C(=O)N2[C@@H]1SC(C)(C)[C@@H]2C(=O)O [Cloxacillin sodium] | 102% and 109% | 97.6 | 102 | 106 | 102 | 106 | 105 | 108 |
| CC[C@@]1(O)C(=O)OCc2c1cc1n(c2=O)Cc2cc3cc(O)ccc3nc2-1 [10-Hydroxycamptothecin] | 8.49% and 21.1% | 9.32 | 4.98 | 3.83 | 0.7 | 0.58 | 0.54 | 1.46 |
| NC(=O)/C(=C/n1cnc(-c2cc(C(F)(F)F)cc(C(F)(F)F)c2)n1)c1cncnc1 | 3.74% and 12.7% | 11.3 | 15.4 | 17.5 | 0.67 | 0.57 | 1.55 | 4.56 |
| N#CC1(c2ccc(NC(=O)c3cccnc3NCc3ccncc3)cc2)CCCC1 [Apatinib mesylate] | 79.4% and 87.5% | 81.8 | 77.7 | 86.2 | 45.8 | 42.6 | 68.4 | 62.5 |
| c1ccc2c(CC3=NCCN3)cccc2c1 [Naphazoline hydrochloride (Naphcon)] | 102% and 99.6% | 94.5 | 106 | 107 | 97.1 | 103 | 97.8 | 106 |
| OC[C@H]1O[C@H](OC[C@H]2O[C@H](OC[C@H]3O[C@H](O[C@]4(CO)O[C@H](CO)[C@@H](O)[C@@H]4O)[C@H](O)[C@@H](O)[C@@H]3O)[C@H](O)[C@@H](O)[C@H]2O)[C@H](O)[C@@H](O)[C@H]1O [Stachyose] | 106% and 100% | 99.7 | 102 | 109 | 97.3 | 105 | 94.5 | 93.5 |
